Screening data deposited in PubChem BioAssay by The Scripps Research Institute Molecular Screening Center.
Many of the other results were omitted from the sample, so hits are more common in it than they were.
TTR transcr act: TTR transcription activation, primary screen; SH-SY5Y TTR promoter Gaussia luciferase, luminescence; 100% = recombinant luciferase protein wells; hit rate 1.3% among 92,000; AID 1117267; activation, % at 16.7 µM;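 active = activation above the mean of all tested compounds plus 3 SD, cut at about 9.5% in these data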;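 also: cells exposed to compounds for one day before reading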
HuH7 TTR inh: decreases TTR transcription in HuH7 cells in activator counter-screen; AID 1117279; HuH7 TTR promoter-Gaussia luciferase reporter, luminescence; hit rate 4% among 1,100; shares compounds with TTR transcr act; inhibition, % at 16.7 µM;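 active = average inhibition above the solvent-only control wells' mean plus 3 SD, cut at about 15% in these data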;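 also: inhibitors lower well luminescence so higher value means more inhibition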
TTR up confirm: human TTR transcription activation, confirmation; activation, % at 16.7 µM; SHSY5Y TTR promoter Gaussia luciferase, luminescence; 100% = purified Lucia enzyme wells, no cells; AID 1117280; 1,100 tested, under 10 active; shares compounds with TTR transcr act;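 active = mean activation above a set limit taken from the earlier primary screen, cut at about 11% in these data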
Hits are given with their value.

How did O=C(COc1c(Cl)cc(Cl)cc1Cl)N/N=C/c1ccc[nH]1 do in these assays?
TTR transcr act: inactive

Results for O=C(NCc1ccccc1)c1ccc(C(=O)NCc2ccccc2)cc1 ?
TTR transcr act: inactive

Results for CC1CCC2(CCC(=O)N2C[C@@H](O)c2ccccc2)CC1 (some centres undefined) ?
TTR transcr act: inactive

What do the screens show for `COc1ccc(S[C@]2(C(=O)N3CCOCC3)CC(=O)N(c3ccsc3)[C@@H]2c2ccc(OC)cc2)cc1`?
TTR transcr act: inactive

What do the screens show for `Cc1cc(C)n(CC(=O)Nc2ccccc2)n1`?
TTR transcr act: inactive

How did Cc1ccc(C(=O)N2CCCC(CCC(=O)N3CCN(c4ccccn4)CC3)C2)s1 (centres undefined) do in these assays?
TTR transcr act: inactive

Results for O=C(NC(=S)Nc1ccccc1Cl)c1csnn1 ?
TTR transcr act: 13.2; HuH7 TTR inh: inactive; TTR up confirm: inactive

Results for O=C(COCc1ccccc1)NC1CCCCN(Cc2ccc(Cl)cc2)C1=O (centres undefined) ?
TTR transcr act: inactive

What do the screens show for `CC1(C(=O)NS(=O)(=O)c2ccc(Cl)cc2)CCN1C(=O)C1CC1` (centres undefined)?
TTR transcr act: inactive

How did COC(=O)[C@]12C[C@H](CC(=O)NCC3CCCCC3)C(=O)N(Cc3cccc4ccccc34)C1=C[C@H](C(C)C)O[C@@H]2C1CC1 do in these assays?
TTR transcr act: inactive

Results for COC(=O)C1=CC[C@@H](NC(=O)OC(C)(C)C)[C@H](O)[C@H]1O[Si](C)(C)C(C)(C)C ?
TTR transcr act: inactive

Results for COc1ccc(Nc2nc3[nH]c(=O)cc(O)c3s2)cc1 ?
TTR transcr act: inactive

How did CC[n+]1c(C)sc2c(C)cc(C)cc21 do in these assays?
TTR transcr act: 26; HuH7 TTR inh: inactive; TTR up confirm: inactive

How did Cc1ccc(C)c(NC(=O)[C@@H]2CCCN2S(=O)(=O)c2cccc3cccnc23)c1 do in these assays?
TTR transcr act: inactive

How did C[C@@H]1CN([C@H](C)CO)C(=O)CCCn2nncc2CO[C@H]1CN(C)C(=O)c1ccncc1 do in these assays?
TTR transcr act: inactive

Results for COc1ccc(CCN(C)C(=O)CCNS(=O)(=O)c2ccccc2C(F)(F)F)cc1OC ?
TTR transcr act: inactive

What do the screens show for `Cc1ccc(CN(C)C(=O)c2cccc(S(=O)(=O)N3CCN(Cc4ccccc4)CC3)c2)o1`?
TTR transcr act: inactive

How did CCN(CC)S(=O)(=O)c1ccc(NS(=O)(=O)c2ccc(OC)c([N+](=O)[O-])c2)cc1 do in these assays?
TTR transcr act: inactive

Results for O=C(CCC1CCCC1)N=C1SC2CS(=O)(=O)CC2N1c1ccccc1F (centres undefined) ?
TTR transcr act: 13; HuH7 TTR inh: inactive; TTR up confirm: inactive

What do the screens show for `CCOC(=O)C1C(=O)CC(C)(O)C(C(=O)OCC)C1c1ccc(OC)cc1` (centres undefined)?
TTR transcr act: inactive

How did O=c1cc(CO)[nH]cc1OCc1ccccc1 do in these assays?
TTR transcr act: inactive

Results for CC1(c2ccccc2)CC(=O)N(c2ccc(NC(=O)c3ccccn3)cc2Cl)C1=O (centres undefined) ?
TTR transcr act: inactive

What do the screens show for `N#CC1CCN(c2ncccc2[N+](=O)[O-])CC1`?
TTR transcr act: inactive

How did O=S(=O)(c1ccc(CN2CCOCCOCCN(Cc3ccc(S(=O)(=O)C(F)(F)F)cc3)CCOCC2)cc1)C(F)(F)F do in these assays?
TTR transcr act: inactive

How did Cc1ccc(-n2c(CNc3cccc(Cl)c3)n[nH]c2=S)cc1 do in these assays?
TTR transcr act: inactive

How did CCCC1CCC2(CC1)CCC2OC(=S)Nc1cccc(I)c1 (centres undefined) do in these assays?
TTR transcr act: inactive

Results for O=C(c1ccc(COc2ccccc2Cl)o1)N1CCCC1 ?
TTR transcr act: 10; HuH7 TTR inh: inactive; TTR up confirm: inactive

What do the screens show for `C=CC(=O)N1C/C=C\C(c2ccc(OC)cc2)N(Cc2ccc(F)cc2)C(=O)C1` (centres undefined)?
TTR transcr act: inactive

How did CCOc1ccc(NC(=O)CN2CCN(CC(=O)Nc3ccccc3OC)CC2)cc1 do in these assays?
TTR transcr act: inactive

How did COC(=O)[C@]12CCCCC=C1N(Cc1ccc(OC)cc1)C(=O)[C@@H]2CC(=O)N1CCSCC1 do in these assays?
TTR transcr act: inactive

Results for O=C(O)Cc1ccc2c(c1)N(S(=O)(=O)c1cccs1)CC(C(=O)O)O2 (centres undefined) ?
TTR transcr act: inactive

How did Cc1cccc(NCCC(=O)c2ccc([N+](=O)[O-])cc2)c1C do in these assays?
TTR transcr act: inactive

How did O=C(O)C1CCCCC1C(=O)Nc1ccc(F)c(F)c1 (centres undefined) do in these assays?
TTR transcr act: 12; HuH7 TTR inh: inactive; TTR up confirm: inactive

Results for Cc1cc(C)nc(SCC(=O)N/N=C/C=C/c2ccccc2)n1 ?
TTR transcr act: 14; HuH7 TTR inh: inactive; TTR up confirm: inactive

Results for Cc1ccccc1CN1N=C(/C=C/c2ccccc2)CCC1=O ?
TTR transcr act: inactive

What do the screens show for `Cc1[nH]c(=O)[nH]c(=O)c1/C=N/NC(=O)[C@H](CC(C)C)NC(=O)OC(C)(C)C`?
TTR transcr act: inactive

How did CC(C)NC(=O)CSc1nc(N)c(NC(=O)c2ccccc2F)c(=O)[nH]1 do in these assays?
TTR transcr act: inactive

What do the screens show for `Cc1nnc(SCC(=O)NC23CC4CC(CC(C4)C2)C3)s1`?
TTR transcr act: inactive

Results for N=c1c2c(ccn1CCCCc1ccccc1)Oc1ccc3ccccc3c1C2c1ccccc1 (centres undefined) ?
TTR transcr act: inactive

How did O=C(NC1CCCCC1)C(CCc1ccccc1)N1CCc2ccccc2C1 (centres undefined) do in these assays?
TTR transcr act: inactive

Results for Cc1cc(C)n(C(=O)CNc2cccc(Cl)c2C)n1 ?
TTR transcr act: 11; HuH7 TTR inh: inactive; TTR up confirm: inactive

Results for CC1CN(C2CCCCC2)C(=S)NC1=O (centres undefined) ?
TTR transcr act: inactive

How did C[C@H]1[C@@H](NC(=O)c2ccc(C(F)(F)F)cc2)CC[C@@]23CCCN2C(=O)CCC[C@@H]13 do in these assays?
TTR transcr act: inactive

Results for Cc1nnc(SCC(=O)NN2C(=O)NC3(CCCCC3)C2=O)s1 ?
TTR transcr act: 11; HuH7 TTR inh: inactive; TTR up confirm: inactive

Results for CC(=O)c1cnc2cc(-c3cccc(Br)c3)nn2c1C ?
TTR transcr act: 9.7; HuH7 TTR inh: inactive; TTR up confirm: inactive

Results for Cc1ccc(NC(=O)c2ncn(CCCNCC(C)c3ccccc3)n2)cc1C (centres undefined) ?
TTR transcr act: inactive

What do the screens show for `CC(=O)N[C@@H](C)CCc1ccc(Oc2ccc(OC(C)C)nc2)cc1`?
TTR transcr act: inactive

Results for CC(C)c1ccc(NC(=O)COC(=O)COc2ccccc2)cc1 ?
TTR transcr act: 10; HuH7 TTR inh: inactive; TTR up confirm: inactive

What do the screens show for `Clc1ccccc1OCCCCN1CCCCC1`?
TTR transcr act: inactive

Results for COc1ccc(/C=C2\N=C3CCCCCN3C2=O)cc1 ?
TTR transcr act: inactive

What do the screens show for `CC(C)C(NC(=O)[C@H](Cc1ccccc1)NC(=O)OCc1ccccc1)P(=O)(O)OC(Cc1ccccc1)C(=O)O` (some centres undefined)?
TTR transcr act: inactive

How did CCC(CC)C(=O)Nc1cc(=O)n(C)c(=O)n1C do in these assays?
TTR transcr act: inactive

Results for COC(=O)[C@@]12CCCCC=C1N(CCc1ccc(Cl)cc1)C(=O)[C@H]2CC(=O)NCCC(C)C ?
TTR transcr act: inactive
